Assay results taken from PubChem BioAssay (Tox21).
Records with an inconclusive call do not appear. Activity calls are given as the source filed them. Unless noted, the call rests on the fitted dose curve.

Columns and labels:
[1] = molecular target: Peroxisome proliferator-activated receptor delta (Homo sapiens) (UniProt Q03181); assay: qHTS assay to identify small molecule agonists of the peroxisome proliferator-activated receptor delta (PPARd) signaling pathway (AID 743212)
Summary of the method: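 Beta-lactamase reporter readout: a ratiometric FRET signal from the LiveBLAzer substrate after 2 h at room temperature. Compound exposure at 37 °C in PPARδ-bla HEK293H cells driven by an upstream activator sequence.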

[2] = molecular target: Peroxisome proliferator-activated receptor delta (Homo sapiens) (UniProt Q03181); assay: qHTS assay to identify small molecule antagonists of the peroxisome proliferator-activated receptor delta (PPARd) signaling pathway (AID 743215; active means well fitted inhibition curve with a large enough effect in the signal ratio in the repeat runs, not every such curve was filed as active; the % refers to the signal ratio;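 further: cells stimulated with agonist L165041 at 300 nM final during compound exposure; series mostly up to about 62 µM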)
Summary of the method: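 Screen format: qHTS, antagonist mode. HEK293H PPARd-bla cells received compound and 300 nM L165041 (final), 17 h, 37 C. Beta-lactamase detected via FRET substrate fluorescence, 2 h, room temperature.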

[3] = molecular target: Bile acid receptor (Homo sapiens) (UniProt Q96RI1); assay: qHTS assay to identify small molecule antagonists of the farnesoid-X-receptor (FXR) signaling pathway (AID 743217; active means well fitted inhibition curve with a large enough effect in the signal ratio in the repeat runs, not every such curve was filed as active; the % refers to the signal ratio)
Sequence of Bile acid receptor (Homo sapiens) (Q96RI1 whole entry, looked up): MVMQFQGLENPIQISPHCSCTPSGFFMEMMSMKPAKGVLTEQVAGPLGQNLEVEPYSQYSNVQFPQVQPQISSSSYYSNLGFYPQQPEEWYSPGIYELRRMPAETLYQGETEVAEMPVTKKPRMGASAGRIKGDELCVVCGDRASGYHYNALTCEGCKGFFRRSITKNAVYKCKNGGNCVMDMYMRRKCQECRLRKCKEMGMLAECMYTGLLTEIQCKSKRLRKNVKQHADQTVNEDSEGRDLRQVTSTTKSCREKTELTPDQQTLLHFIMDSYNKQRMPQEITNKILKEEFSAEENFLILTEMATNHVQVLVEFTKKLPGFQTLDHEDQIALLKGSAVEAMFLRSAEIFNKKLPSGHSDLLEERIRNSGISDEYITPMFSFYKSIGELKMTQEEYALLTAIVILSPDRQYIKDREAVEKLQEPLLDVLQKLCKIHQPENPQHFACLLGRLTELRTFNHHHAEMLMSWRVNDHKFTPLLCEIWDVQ
Summary of the method: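 Quantitative HTS, beta-lactamase reporter format: FXR-UAS-bla HEK 293T cells co-treated 16 h at 37 °C with compounds and 50 uM final chenodeoxycholic acid, then read by B/G FRET fluorescence.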

[4] = qHTS assay to identify small molecule agonists of the farnesoid-X-receptor (FXR) signaling pathway - cell viability counter screen (AID 743218; active means well fitted curve in the direction sought with a large enough effect in the repeat runs; an effect the other way counts as inactive or inconclusive; further: nearly all actives have a fitted effect of over 45% in size)
Summary of the method: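 Same-well cytotoxicity check on FXR-UAS-bla HEK 293T cells: 5 h attachment, 16 h compound at 37 C, CellTiter-Glo luminescence read at room temperature after 30 min.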

[5] = molecular target: Bile acid receptor (Homo sapiens) (UniProt Q96RI1); assay: qHTS assay to identify small molecule agonists of the farnesoid-X-receptor (FXR) signaling pathway (AID 743220; active means well fitted activation curve with a large enough effect in the signal ratio in the repeat runs, not every such curve was filed as active; the % refers to the signal ratio)
Summary of the method: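 FXR-UAS-bla HEK 293T cells carrying a UAS-driven beta-lactamase reporter were plated for 5 h at 37C/5% CO2, then exposed to DMSO-dissolved Tox21 10K compounds for 16 h at 37C. A LiveBLAzer B/G FRET substrate was loaded for 2 h at room temperature before fluorescence reading.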

[6] = qHTS assay to identify small molecule antagonists of the farnesoid-X-receptor (FXR) signaling pathway - cell viability counter screen (AID 743221; active means well fitted cell-killing curve with a large enough effect in the repeat runs, not every such curve was filed as active; further: nearly all actives have a fitted effect of over 50% in size)
Summary of the method: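 HEK 293T FXR-bla cells, 5 h pre-incubation; compound + CDCA 50 uM final, 16 h, 37 C; beta-lactamase FRET read first, then CellTiter-Glo luminescence, 30 min RT.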

[7] = molecular target: Vitamin D3 receptor (Homo sapiens) (UniProt P11473); assay: qHTS assay to identify small molecule agonists of the vitamin D receptor (VDR) signaling pathway (AID 743222)
Sequence of Vitamin D3 receptor (Homo sapiens) (P11473 whole entry, looked up): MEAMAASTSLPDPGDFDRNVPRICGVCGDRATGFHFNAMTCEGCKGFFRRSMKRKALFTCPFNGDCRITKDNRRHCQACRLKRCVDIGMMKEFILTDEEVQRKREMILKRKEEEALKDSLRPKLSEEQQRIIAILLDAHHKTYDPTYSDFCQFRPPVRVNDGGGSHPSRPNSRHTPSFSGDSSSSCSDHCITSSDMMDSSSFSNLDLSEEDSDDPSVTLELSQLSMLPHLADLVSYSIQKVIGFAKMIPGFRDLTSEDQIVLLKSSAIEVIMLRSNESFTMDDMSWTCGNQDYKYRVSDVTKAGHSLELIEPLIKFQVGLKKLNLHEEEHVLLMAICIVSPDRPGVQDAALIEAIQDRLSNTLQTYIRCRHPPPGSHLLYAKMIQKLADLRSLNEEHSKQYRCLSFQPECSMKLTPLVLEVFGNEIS
Summary of the method: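 Using LiveBLAzer B/G FRET detection, agonism was scored in VDR-bla cells exposed overnight (16 h, 37C) to DMSO-dissolved compounds; substrate incubation was 2 h at room temperature.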

[8] = molecular target: Vitamin D3 receptor (Homo sapiens) (UniProt P11473); assay: qHTS assay to identify small molecule antagonists of the vitamin D receptor (VDR) signaling pathway (AID 743223; active means well fitted inhibition curve with a large enough effect in the signal ratio in the repeat runs, not every such curve was filed as active; the % refers to the signal ratio)
Summary of the method: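 Beta-lactamase reporter read-out: FRET substrate fluorescence after 2 h at room temperature, following 16 h exposure of VDR-bla cells to test compound plus 3 nM (final) 1alpha,25-dihydroxyvitamin D3 agonist at 37C.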

[9] = qHTS assay to identify small molecule agonists of the vitamin D receptor (VDR) signaling pathway - cell viability counter screen (AID 743224; active means well fitted curve in the direction sought with a large enough effect in the repeat runs; an effect the other way counts as inactive or inconclusive; further: series mostly up to about 63 µM; nearly all actives have a fitted effect of over 50% in size)
Summary of the method: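 Counter screen for cytotoxicity: VDR-bla cells at 2,000 cells/well, 16 h compound exposure, then CellTiter-Glo luminescence after the beta-lactamase measurement.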

[10] = qHTS assay to identify small molecule antagonists of the vitamin D receptor (VDR) signaling pathway - cell viability counter screen (AID 743225; active means well fitted curve in the direction sought with a large enough effect in the repeat runs; an effect the other way counts as inactive or inconclusive; further: nearly all actives have a fitted effect of over 50% in size)
Summary of the method: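 Viability counter screen run in the same wells as the beta-lactamase reporter assay: HEK 293T VDR-UAS-bla cells, 16 h compound exposure at 37C with 3 nM (final) 1-alpha,25-dihydroxyvitamin D3. CellTiter-Glo luminescence, 30 min, room temperature.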

[11] = qHTS assay to identify small molecule agonists of the NFkB signaling pathway (AID 1159509; active means well fitted curve in the direction sought with a large enough effect in the signal ratio in the repeat runs, not every such curve was filed as active; the % refers to the signal ratio; further: series mostly up to about 61 µM)
Summary of the method: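 Agonist activity was read as beta-lactamase-driven FRET change (460 and 530 nm emission, 405 nm excitation) following 1.5 hr substrate loading at room temperature. Beforehand, ME-180 NFkB-bla reporter cells were treated with compounds for 5 hr at 37 C.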

[12] = qHTS assay to identify small molecule agonists of the NFkB signaling pathway - cell viability counter screen (AID 1159515); further: series mostly up to about 61 µM; nearly all actives have a fitted effect of over 55% in size
Summary of the method: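 Counter screen run alongside the NFkB-bla agonist assay: ME-180 reporter cells exposed to compounds for 5 hr, then lysed with CellTiter-Glo in the same wells. Luminescence, read after 30 min, reflects viable cells.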

[13] = qHTS assay to identify small molecule agonists of the endoplasmic reticulum stress response signaling pathway (AID 1159516; active means well fitted activation curve with a large enough effect in the signal ratio in the repeat runs, not every such curve was filed as active; the % refers to the signal ratio)
Summary of the method: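 For this screen, HeLa cells stably carrying beta-lactamase under the ER stress response element received test compounds, positive controls or DMSO for 5 hr at 37 C; B/G FRET substrate was then added and dual-wavelength emission recorded.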

[14] = qHTS assay to identify small molecule agonists of the endoplasmic reticulum stress response signaling pathway - cell viability counter screen (AID 1159517); further: series mostly up to about 61 µM; nearly all actives have a fitted effect of over 50% in size
Summary of the method: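 ESRE-bla HeLa cells (1,500/well) were plated overnight at 37 C and exposed to compounds for 5 hr. After the 2 hr beta-lactamase substrate read, CellTiter-Glo went into the same wells, and luminescence was read after 30 min at room temperature.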

[15] = qHTS assay to identify small molecule antagonists of the retinoid-related orphan receptor gamma (ROR-gamma) signaling pathway - cell viability counter screen (AID 1159520; active means well fitted curve in the direction sought with a large enough effect in the repeat runs; an effect the other way counts as inactive or inconclusive; further: nearly all actives have a fitted effect of over 50% in size)
Summary of the method: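 Cytotoxicity was read from cellular ATP (CellTiter-Glo luminescence) after 16 hr at 37 C with 1 uM doxycycline induction. The inducer was added 2 hr after compound transfer to Tet-on ROR gamma CHO cells.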

[16] = molecular target: Nuclear receptor ROR-gamma (Homo sapiens) (UniProt P51449); assay: qHTS assay to identify small molecule antagonists of the retinoid-related orphan receptor gamma (ROR-gamma) signaling pathway (AID 1159521; active means well fitted curve in the direction sought with a large enough effect in the repeat runs; an effect the other way counts as inactive or inconclusive)
Summary of the method: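 Luminescence readout (ONE-Glo, 30 min RT) after 16 h doxycycline induction; loss of signal scored as antagonism. CHO cells with TET-inducible RORγ and RORE-LUC reporter; compounds added 2 h before 1 uM final doxycycline.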

[17] = qHTS assay to identify small molecule agonists of the AP-1 signaling pathway - cell viability counter screen (AID 1159525); further: nearly all actives have a fitted effect of over 55% in size
Summary of the method: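 Intracellular ATP by Cell Titer Glo luminescence (30 min, RT) in the same ME-180 AP-1-bla wells after the 5 h compound exposure at 37 °C. Normalised to tetra n-octyl ammonium bromide and DMSO controls.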

[18] = qHTS assay to identify small molecule agonists of the AP-1 signaling pathway (AID 1159526)
[19] = qHTS assay to identify small molecule antagonists of the peroxisome proliferator-activated receptor delta (PPARd) signaling pathway - cell viability counter screen (AID 743213; active means well fitted curve in the direction sought with a large enough effect in the repeat runs; an effect the other way counts as inactive or inconclusive; further: nearly all actives have a fitted effect of over 50% in size)
Summary of the method: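 PPARd-bla HEK293H cells (3000/well) got compound plus 300 nM L165041 agonist for 17 h at 37 C. Viability in the same wells came from CellTiter-Glo luminescence after 30 min at room temperature.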

[20] = qHTS assay to identify small molecule agonists of the peroxisome proliferator-activated receptor delta (PPARd) signaling pathway - cell viability counter screen (AID 743211; active means well fitted curve in the direction sought with a large enough effect in the repeat runs; an effect the other way counts as inactive or inconclusive; further: nearly all actives have a fitted effect of over 55% in size)
Summary of the method: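 Read-out: CellTiter-Glo luminescence, 30 min RT, measured in the same wells as the beta-lactamase reporter. Cells: GeneBLAzer PPAR delta UAS-bla HEK293H, 3000 cells/well, compound exposure 17 h at 37C.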

Measured: Potency

Sequence of Peroxisome proliferator-activated receptor delta (Homo sapiens) (Q03181 whole entry, looked up): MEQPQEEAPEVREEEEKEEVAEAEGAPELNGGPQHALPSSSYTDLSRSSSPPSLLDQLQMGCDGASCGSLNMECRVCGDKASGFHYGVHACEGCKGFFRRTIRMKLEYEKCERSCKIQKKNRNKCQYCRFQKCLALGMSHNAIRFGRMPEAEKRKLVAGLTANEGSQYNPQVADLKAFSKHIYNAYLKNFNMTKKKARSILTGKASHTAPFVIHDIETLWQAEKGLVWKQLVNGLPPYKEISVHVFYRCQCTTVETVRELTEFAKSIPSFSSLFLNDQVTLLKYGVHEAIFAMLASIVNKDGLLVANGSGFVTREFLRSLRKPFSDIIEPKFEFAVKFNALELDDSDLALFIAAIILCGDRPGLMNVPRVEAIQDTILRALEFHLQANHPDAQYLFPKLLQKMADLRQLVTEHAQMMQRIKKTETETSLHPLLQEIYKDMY

Nc1nnc(-c2cccc(Cl)c2Cl)c(N)n1
not listed: [19] | [20]
inactive: all other assays above

C=Cc1ccccn1
not listed: [3] | [5] | [20]
inactive: all other assays above

CC(COC(C)(C)C)OCCCO (stereo not given)
not listed: [1] | [2] | [20]
inactive: all other assays above

COc1ccc2c(c1OC)C(=O)O[C@@H]2[C@H]1c2c(cc3c(c2OC)OCO3)CCN1C
not listed: [2] | [3] | [5] | [8] | [19] | [20]
inactive: all other assays above

CC(C)C[C@H](NC(=O)CNC(=O)[C@H](Cc1ccc(O)cc1)NC(=O)[C@H](CO)NC(=O)[C@H](Cc1c[nH]c2ccccc12)NC(=O)[C@H](Cc1cnc[nH]1)NC(=O)[C@@H]1CCC(=O)N1)C(=O)N[C@@H](CCCN=C(N)N)C(=O)N1CCC[C@H]1C(=O)NCC(N)=O (stereo in doubt)
not listed: [2] | [4] | [5] | [20]
inactive: all other assays above

CC(C)=O
not listed: [2] | [3] | [4] | [5] | [9] | [10] | [19] | [20]
inactive: all other assays above

OCCC(F)(F)C(F)(F)C(F)(F)C(F)(F)C(F)(F)C(F)(F)C(F)(F)C(F)(F)F
not listed: [2] | [3] | [5] | [20]
inactive: all other assays above

O=C(O)c1ccc(Cl)cc1Cl
not listed: [11]
inactive: all other assays above

O=C(OCc1ccccc1)C(=O)OCc1ccccc1
not listed: [3] | [5] | [19] | [20]
inactive: all other assays above

C[Si](C)(C)C
not listed: [3] | [5] | [19] | [20]
inactive: all other assays above

CCOc1cc(NC(C)=O)ccc1C(=O)OC
not listed: [4] | [7] | [8] | [20]
inactive: all other assays above

C=C(C)C1CCC(C)(O)CC1 (stereo not given)
not listed: [1] | [3] | [5] | [20]
inactive: all other assays above

CCC(C=O)CC
not listed: [11]
inactive: all other assays above

Cc1cccc(C)c1OCC(C)N (stereo not given)
not listed: [1] | [2] | [5] | [7] | [8] | [11]
inactive: all other assays above

BrCCCCCBr
not listed: [11]
inactive: all other assays above
